Data taken from the supplement of paper PMC13380429.

Test system: Vero E6 infected with SARS-CoV-2
Assay: inhibition of SARS-CoV-2 cytopathic effect; higher = more antiviral protection, active = above 15
Conditions: 48 h

Measured: inhibition of SARS-CoV-2 cytopathic effect

NC(CO)(CO)CO [trometamol]
inactive: 1 nM -0.18% | 8.33 nM -2.53% | 100 nM -0.26% | 833.33 nM 2.08% | 10000 nM 4.11%

COc1ccc2[nH]cc(CCNC(C)=O)c2c1 [melatonin]
inactive: 1 nM 2.18% | 8.33 nM 0.84% | 100 nM 2.24% | 833.33 nM 2.42% | 10000 nM -2.74%

C[C@@H]1CC[C@@]2(OC1)O[C@H]1C[C@H]3[C@@H]4CC=C5C[C@@H](O)CC[C@]5(C)[C@H]4CC[C@]3(C)[C@H]1[C@@H]2C [diosgenin]
inactive: 1 nM -0.61% | 8.33 nM -0.09% | 100 nM 0.12% | 833.33 nM -2.38% | 10000 nM -1.29%

[N-]=[N+]=N[C@]1(CO)O[C@@H](n2ccc(N)nc2=O)[C@H](O)[C@@H]1O
inactive: 1 nM -1.63% | 8.33 nM 0.795% | 100 nM 0.87% | 833.33 nM 1.03% | 10000 nM -0.005%

NNC(=O)c1ccncc1 [isoniazid]
inactive: 1 nM -3.24% | 8.33 nM 0.31% | 100 nM 0.58% | 833.33 nM 3.21% | 10000 nM -1.15%

O[C@H]1CC[C@H](Nc2nc(-c3ccccc3)nc3[nH]ccc23)CC1
inactive: 1 nM -1.91% | 8.33 nM -3.12% | 100 nM -4.27% | 833.33 nM -1.49% | 10000 nM -0.8%

Cc1ccc(Oc2ccccc2-c2csc(N=C3NCCCN3)n2)c(C)c1 [abafungin]
inactive: 1 nM 2.5% | 8.33 nM 1.5% | 100 nM 1.28% | 833.33 nM -1.03% | 10000 nM -6.36%
